Assay outcomes deposited in PubChem BioAssay by National Center for Advancing Translational Sciences (NCATS).
Most compounds without a hit are left out; they make up all but 11% or so of the library.
JMJD2E inh: inhibitors of human JMJD2E histone demethylase. B2RXH2. JMJD2E catalytic domain, FDH-coupled NADH fluorescence (FDH is formaldehyde dehydrogenase). Potency, µM (doses to about 57.1 µM), for the others: at the highest dose activity change, negative = inhibition, most hits filed as inhibitors. 1.6% of 230,000 active;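 further: potency means the concentration at half of the fitted maximal effect; 0% = wells with enzyme and -100% = buffer wells without enzyme; nearly all actives have a fitted effect of over 50% in size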
HPGD inh: inhibitors of human 15-hydroxyprostaglandin dehydrogenase (HPGD) | purified HPGD, NADH fluorescence kinetic, PGE2 substrate | P15428 | Potency, µM, inactives show at the highest dose activity change, negative = inhibition, usual class: inhibitors | 4.3% of 150,000 active; further: potency means the concentration at half of the fitted maximal effect
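20 nM HPGD preincubated 15 min at room temperature with compound in 50 mM Tris-HCl pH 8, 0.01% Tween 20. Started with 1 mM NAD+ and 30 uM prostaglandin E2; NADH fluorescence (360/450 nm) read 5 times over 30-s intervals, last minus first.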
ALDH1A1 block: inhibitors of human aldehyde dehydrogenase 1A1 | P00352 | Purified ALDH1A1, NADH fluorescence, propionaldehyde substrate | Potency, µM (titrated, usually from 75.3 µM), inactives show at the highest dose activity, negative = inhibition, hits mostly inhibitors | 7.3% of 220,000 active | AID 1030;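 further: potency means the concentration at half of the fitted maximal effect; plate controls were no enzyme wells and a reference inhibitor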
Target sequence (P00352 whole entry, looked up): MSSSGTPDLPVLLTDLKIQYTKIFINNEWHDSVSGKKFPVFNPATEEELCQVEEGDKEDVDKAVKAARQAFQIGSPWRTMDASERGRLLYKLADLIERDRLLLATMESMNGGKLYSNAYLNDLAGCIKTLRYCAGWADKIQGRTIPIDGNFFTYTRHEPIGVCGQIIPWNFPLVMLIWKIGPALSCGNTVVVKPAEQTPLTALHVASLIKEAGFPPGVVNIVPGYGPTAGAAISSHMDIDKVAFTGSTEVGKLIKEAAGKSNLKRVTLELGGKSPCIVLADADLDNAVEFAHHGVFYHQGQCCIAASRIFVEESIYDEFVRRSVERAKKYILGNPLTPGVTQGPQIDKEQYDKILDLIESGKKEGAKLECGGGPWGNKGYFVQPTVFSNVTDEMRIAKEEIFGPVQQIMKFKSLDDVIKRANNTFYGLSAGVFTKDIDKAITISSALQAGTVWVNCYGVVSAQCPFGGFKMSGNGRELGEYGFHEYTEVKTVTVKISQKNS
PNC assembly inh: inhibitors of perinucleolar compartment assembly; PC3M PTB-GFP, PNC prevalence imaging, 16 h; hits give low values; activity change (PNC), negative = inhibition, % at 10 µM; 3.1% of 140,000 active; AID 2417;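 active means readout at or below -70, meaning at least 70% loss of cells showing the perinucleolar compartment, a nuclear body marking cancer cells; inconclusive means readout between -30 and a set limit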;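 further: plate controls were DMSO wells for no effect and camptothecin positive control wells for full effect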
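Compounds are pinned in duplicate onto adhered PC3M cells stably expressing GFP-tagged PTB and incubated 16 h at 37 C. Cells are then fixed, nuclei stained with Hoechst, and PNC-positive cells counted.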
Starred values were filed as active, the others as inactive; i = inactive; ? = inconclusive; · = no result given; [ ] = another dose, or the depositor's remark. Unless noted, the call rests on the fitted dose curve; in most records, active means well fitted inhibition curve with a large enough effect (not every such curve was filed as active); inconclusive means small, poorly fitted or top-dose-only effect, or another doubt; inactive means no such curve, though single readings can be large or run the other way. Unless noted, on the % scale 0 is the no-effect control and ±100 the full control effect.

SMILES | JMJD2E inh | HPGD inh | ALDH1A1 block | PNC assembly inh
COc1ccc(NC(C)=O)cc1NC(=O)c1ccc2ccccc2c1 | 5.0% | · | -5.9% | ·
COc1ccccc1N=Nc1nc(-c2ccccc2)c(-c2ccccc2)[nH]1 | 7.1% | -10.5% | 22.4µM* | -18.2
CCC1Oc2ccccc2N(CC(=O)Nc2ccc3c(c2)OCCO3)C1=O (stereo unspecified) | -4.7% | -4.0% | 5.9% | -94.1*
COc1ccc(-n2c(Cc3cccn3C)nnc2SCC(=O)Nc2ccc(C)cc2)cc1 | -14.0% | -5.6% | ? | ?
N#Cc1c(NC(=O)c2ccccc2)sc2c1CCC2 | -3.5% | ? | ? | -8.8
Cc1cc(/C=C2\Cc3ccccc3C2=O)c(C)n1-c1ccccc1 | ? | ? | 7.94µM* | ?
CCOC(=O)C(CC)Sc1nc2c(c(=O)[nH]c(=O)n2C)n1CCc1ccccc1 (stereo unspecified) | -8.2% | 22.4µM* | 11.2µM* | -6.2
COC(=O)c1sc(=S)n(-c2ccccc2OC)c1N | -1.0% | 14.1µM* | 7.3% | 47.3
Cc1ccc2cc(CN(CC3CCCO3)C(=S)NCc3ccco3)c(=O)[nH]c2c1C (stereo unspecified) | -8.8% | -11.0% | 22.4µM* | ?
Cn1cc(C=O)c2cc(F)ccc21 | ? | · | 2.24µM* | ·
CCCCn1nnnc1SCC(=O)Nc1ccc2c(c1)OCCO2 | 2.0% | -7.5% | 4.47µM* | 33.3
C/C(=N/NC(=O)c1ccncc1)c1cc2ccc(O)cc2oc1=O | ? | ? | ? | 6.1
CCOc1cccc2cc(C(=O)N3CCc4ccccc4C3)c(=O)oc12 | ? | 4.47µM* | -12.2% | 27.7
Fc1ccc2nc(N3CCOCC3)sc2c1 | 5.0% | · | 7.2% | ·
O=C(c1ccccc1)c1n[nH]c(-c2ccccc2)cc1=O | -10.5% | · | ? | ·
Cn1c(-c2ccc3c(c2)OCO3)cnc1NCc1ccccc1 | ? | 15.8µM* | ? | -21.3
O=C(Cn1nnc2ccccc21)NNC(=S)NC1CCCCC1 | -0.4% | · | -3.2% | ·
O=C1Nc2ccccc2N(O)N1c1cc(-c2ccc(Cl)cc2)[nH]n1 | -10.9% | · | 4.3% | ·
CCOC(=O)N1CCN(C(=O)CSc2nnc(C3COc4ccccc4O3)o2)CC1 (stereo unspecified) | 6.2% | -15.7% | 31.6µM* | 16.0
COC(=O)c1ccccc1NC(=O)c1ccc(Cn2cc(Cl)cn2)o1 | ? | -12.0% | -1.8% | 43.3
Cc1ccc(NC2c3ncccc3C(=O)N2c2ccccc2C)cc1C (stereo unspecified) | 14.1µM* | 15.8µM* | ? | 7.6
COC(=O)N/N=C/c1cc(C)n(-c2ccc(F)cc2)c1C | ? | · | -2.9% | ·
CCOC(=O)c1cccc(NC(=O)C2CCCO2)c1 (stereo unspecified) | -3.2% | -15.9% | 1.8% | ?
Oc1ccccc1C(=S)N1CCCCCC1 | -7.0% | 8.91µM* | 25.1µM* | ?
Cc1ccc2nc(Nc3ccccc3)c(/C=N/O)c(=O)n2c1 | 3.9% | 11.2µM* | 6.7% | -100.0*
SMILES | JMJD2E inh | HPGD inh | ALDH1A1 block | PNC assembly inh
Cc1onc(-c2ccccc2Cl)c1C(=O)O/N=C(\N)c1ccc([N+](=O)[O-])o1 | -1.4% | · | 12.6µM* | ·
COc1ccc(OCC(=O)OCC(=O)N2CC(=O)Nc3ccccc32)cc1 | -0.1% | · | 5.0% | ·
COc1ccccc1OCCC(=O)OCC(=O)NC(C)c1ccccc1 (stereo unspecified) | 8.9% | -9.9% | 2.3% | -83.5*
O=C(OCC(=O)N1CCCC1)c1ccc(NS(=O)(=O)c2cccs2)cc1O | -8.4% | · | ? | ·
COc1ccc2c3c([nH]c2c1)[C@H]1C[C@@H]2[C@@H](C[C@@H](O)[C@H](OC)[C@H]2C(=O)O)CN1CC3 | · | -8.3% | -11.0%[13.5 µM] | ·
O=C(CN1CCOCC1)Nc1nc2ccc(Br)cc2s1 | -11.9% | -22.1% | 12.6µM* | ?
CCOc1ncccc1C(=O)OCC(=O)N(CC)c1ccccc1 | -5.9% | · | ? | ·
Cc1onc(-c2c(Cl)cccc2Cl)c1C(=O)N=C(N)N1CC(C)OC(C)C1 (stereo unspecified) | 5.9% | · | · | ·
Cn1nnc(NC(=O)c2ccco2)n1 | 7.6% | -3.8% | 1.6% | 24.2
CCN(CC)CCNc1nc2c(c(=O)[nH]c(=O)n2C)n1CC(O)COc1ccc(Cl)cc1Cl (stereo unspecified) | -4.0% | -19.9% | -0.9% | -83.7*
COc1cccc([C@@H]2Oc3ccc(Br)cc3C(=O)[C@H]2OC(=O)Nc2ccc(C)c(Br)c2)c1 | 4.8% | -8.4% | 11.7% | ·
Cc1sc2nc(CSc3ccccc3)nc(N3CCN(C)CC3)c2c1C | -3.8% | -5.5% | -1.3% | 27.4
COc1ccc(/C=C(\C#N)C(N)=O)cc1OC | · | -4.2% | -7.3%[13.5 µM] | ·
COCCn1c(=O)c(CCc2ccccc2)nc2cnc(OC)nc21 | · | -4.3% | ? | ·
CCCC(NC(=S)NCC1CCCO1)C12CC3CC(CC(C3)C1)C2 (stereo unspecified) | 3.0% | · | ? | ·
O=C(COc1ccc(S(=O)(=O)N2CCOCC2)cc1)Nc1ccc2c(c1)OCCO2 | -11.2% | -6.4% | ? | 1.2
C=CCc1cc(/C=C2/NC(=S)NC2=O)cc(OC)c1O | -7.6% | 25.1µM* | 11.2% | 11.9
O=[N+]([O-])c1ccc2c(c1Nc1ccccc1)=NC1(CCCCC1)N=2 | ? | -9.7% | -14.4% | -108.8*
Cn1c(SCC(=O)c2ccc3c(c2)OCCO3)nnc1C1CC1 | -1.6% | -7.6% | 20µM* | ?
CN(Cc1ccco1)c1cc(-c2ccoc2)ncn1 | · | · | 25.1µM* | ·
Cc1cc(NC(=O)CSC2=NCCS2)no1 | -4.0% | 0.3% | -6.2% | -108.6*
CCC(=O)NNC(=O)CCC(=O)Nc1cccc(Cl)c1C | -4.5% | · | 8.3% | ·
O=c1nc2n(c3ccc([N+](=O)[O-])cc13)CCCCC2 | -14.1% | · | 1.1% | ·
O=C(Cn1c(Cc2ccccc2)nc2ccccc21)NCc1ccc2c(c1)OCO2 | -8.7% | -4.2% | 15.8µM* | -25.0
